Screening data: PubChem BioAssay, National Center for Advancing Translational Sciences (NCATS)
HepG2 viability: counter-screen for TGF-b inhibitors: cytotoxicity in HepG2 cells | HepG2 CAGA-GFP viability, ATP luminescence, 18 h | Potency, µM (top dose mostly 46.1 µM), actives largely listed as cytotoxic | actives 0.76% (n = 410,000)
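CellTiter-Glo luminescence gave cytotoxicity after 18 hours at 37 degrees C. The cells were HepG2 CAGA-GFP in 1% FBS DMEM, stimulated with 500 pg/mL TGF-beta after compound addition. %Activity was normalised to no-cell wells (complete cell-killing) and DMSO (no toxicity), and curves were fitted and classified.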
TDP1 inh: blocks human tyrosyl-DNA phosphodiesterase 1; Q9NUW8; recombinant TDP1, AlphaScreen DNA substrate cleavage; Potency, µM (top dose mostly 130 µM), actives largely listed as inhibitors; actives 0.28% (n = 350,000); further: nearly all actives have a fitted effect of over 40% in size
Target sequence (Q9NUW8 whole entry, looked up): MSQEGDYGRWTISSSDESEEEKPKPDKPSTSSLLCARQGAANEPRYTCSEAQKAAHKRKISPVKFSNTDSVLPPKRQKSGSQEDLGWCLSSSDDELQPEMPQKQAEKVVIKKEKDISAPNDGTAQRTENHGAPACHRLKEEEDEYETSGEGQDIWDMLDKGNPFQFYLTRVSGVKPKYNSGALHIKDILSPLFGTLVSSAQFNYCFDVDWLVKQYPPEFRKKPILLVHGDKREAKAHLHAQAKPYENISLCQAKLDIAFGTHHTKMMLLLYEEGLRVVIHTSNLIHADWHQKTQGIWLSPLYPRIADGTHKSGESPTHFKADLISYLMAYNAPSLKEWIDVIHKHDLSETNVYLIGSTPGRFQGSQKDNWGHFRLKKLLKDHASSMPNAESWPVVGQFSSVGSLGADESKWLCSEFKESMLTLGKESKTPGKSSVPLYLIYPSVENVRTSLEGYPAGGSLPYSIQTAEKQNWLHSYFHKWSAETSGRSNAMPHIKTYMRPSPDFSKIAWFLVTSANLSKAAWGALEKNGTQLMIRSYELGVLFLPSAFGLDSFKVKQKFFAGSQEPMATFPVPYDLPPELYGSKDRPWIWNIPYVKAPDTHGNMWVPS
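Compounds were preincubated with Tdp1 (1 nM final) for 15 min at room temperature before substrate (15 nM final) started a 5 min reaction; beads (10 ug/ml final) were then added for 10 min before AlphaScreen detection.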
IL1B secr inh: blocks inflammasome-driven IL-1 beta release. THP-1 LPS/ATP IL-1B secretion, AlphaLISA, 16 h; active compounds read low. activity change, % at 57.5 µM. actives 4.7% (n = 360,000); in the data active means activity change below about -50%; inconclusive means mostly about -30% to -49%
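Secreted IL-1B measured by AlphaLISA bead assay after 16 h compound exposure of THP-1 cells; compounds (final up to 57.5 uM) added 1 h before LPS (250 ng/mL) and ATP (1.25 mM) stimulation; lower signal means less secretion.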
TGFb inhibitor: blocks TGF-b signaling; Potency, µM (top dose mostly 46.1 µM), actives largely listed as inhibitors; actives 1.2% (n = 410,000); HepG2 CAGA-GFP TGF-b/SMAD3 reporter, GFP fluorescence, 18 h; TGF-beta stimulated, 500 pg/mL final; further: nearly all actives have a fitted effect of over 65% in size
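HEPG2 CAGA-GFP cells (1000/well, DMEM with 1% FBS) were pre-incubated 2 h at 37 degrees C, given compound by pin tool, then stimulated with TGF-beta at 500 pg/mL final for 18 h before per-cell GFP fluorescence imaging.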
DT40 TDP1 CPT: DT40-hTDP1 cell growth loss with CPT. Potency, µM (series often up to 46.2 µM), usual class: inhibitors. chicken DT40 Tdp1-/-;hTDP1 cells + 20 nM CPT, ATP luminescence, 48 h. actives 12% (n = 420,000); further: nearly all actives have a fitted effect of over 55% in size
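Chicken DT40 Tdp1-/- cells complemented with human TDP1, 400 cells/well, exposed to compounds plus 20 nM camptothecin for at least 48 h at 37 C; viability read as ATP content by CellTiter-Glo luminescence.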
DT40 TDP1 no CPT: qHTS for Inhibitors of human tyrosyl-DNA phosphodiesterase 1 (TDP1): qHTS in cells in absence of CPT. actives 15% (n = 420,000). Potency, µM (doses to about 46.2 µM), most hits filed as inhibitors. AID 686978, 2013. DT40 Tdp1-/- hTDP1 cells, no CPT, ATP luminescence, 48 h; further: nearly all actives have a fitted effect of over 55% in size
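A cellular qHTS used chicken DT40 cells lacking endogenous Tdp1 but carrying stably transfected human TDP1. Compounds were applied without camptothecin, and cell growth kinetics were judged by ATP-dependent luminescence after ≥48 hr.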
Hits are given with their value; - = inactive; ? = inconclusive; . = no result given; [ ] = another dose, or the depositor's remark. Sampled rows, rich in hits. Any-hit rate of the full collection: about 18%. Unless noted, the call rests on the fitted dose curve; in most records, active means well fitted curve in the direction sought with a large enough effect; inconclusive means small, poorly fitted or top-dose-only effect, or another doubt; inactive means no such curve, though single readings can be large; an effect the other way counts as inactive or inconclusive.

SMILES | HepG2 viability | TDP1 inh | IL1B secr inh | TGFb inhibitor | DT40 TDP1 CPT | DT40 TDP1 no CPT
Cc1cccc(N2CCN(C(=O)CS(=O)(=O)c3cccc4nsnc34)CC2)c1C | - | - | . | - | 16µM | ?
CCC(CO)Nc1nc2ccc(Cl)cc2c2ccccc12 (stereo not drawn) | - | - | -78.6 | - | ? | ?
CCCn1nc(C(=O)OCC(=O)c2ccccc2)c2ccccc2c1=O | - | - | - | - | - | -
COC(=O)[C@]12CCCCC=C1N(Cc1ccc3c(c1)OCO3)C(=O)[C@H](CC(=O)NCC1CCCCC1)C2 | . | . | - | . | ? | ?
CCNC(=O)C1(C)CCCN1C(=O)c1cc(OC)c(OC)c(OC)c1 (stereo not drawn) | - | . | - | - | - | -
COc1ccc(N(S(=O)(=O)c2ccccc2)S(=O)(=O)c2ccccc2)c(N)c1 | - | - | - | ? | ? | ?
CC(=O)c1cccc(NC(=O)c2nc(-c3ccc(C)cc3)n3c2CCCCC3)c1 | - | - | . | - | . | .
O=C(NNC(=S)NC(=O)c1ccc(Br)cc1)c1ccc([N+](=O)[O-])cc1 | - | . | - | - | ? | 23µM
CCOC(=O)[C@]12CCCC=C1N(Cc1cccc3ccccc13)C(=O)[C@H](CC(=O)N1CCC(c3ccccc3)CC1)C2 | . | . | - | . | ? | ?
CCOC(=O)c1c(C)n(-c2ccccc2)c2ccc(OC(=O)c3cccc(C)c3)cc12 | - | -[12.3 µM] | . | - | ? | ?
CC(/C=N\N1CCN(Cc2ccc(C)cc2)CC1)=C\c1ccccc1 | - | - | - | - | - | -
COC(=O)c1ccc([C@H]2CC(=O)O2)cc1 | - | . | -96 | - | ? | ?
COCCCn1c(SCc2ccccc2)nc2cc(OC)c(OC)cc2c1=N | - | - | - | - | 23µM | ?
CC1CCCCN1S(=O)(=O)c1ccc(C(=O)Nc2sc3c(c2C(N)=O)CC(C)(C)NC3(C)C)cc1 (stereo not drawn) | - | - | . | - | 25.9µM | ?
O=C(CSc1nn(-c2ccc(F)cc2)c(=S)s1)NCC1CCCO1 (stereo not drawn) | - | - | - | - | - | -
CC1CCCCN1C(=O)CSc1nc2cc3c(cc2c(=O)n1Cc1ccc2c(c1)OCO2)OCO3 (stereo not drawn) | - | - | ? | - | 21µM | 23µM
CCOc1ccc(NCc2cccn2-c2nnc(N3CCC(C(=O)NCCCN4CCCCC4C)CC3)s2)cc1 (stereo not drawn) | 20µM | - | ? | - | ? | ?
COc1ccc2sc(-c3ccc(S(C)(=O)=O)cc3)c(-c3ccc4c(c3)OCCO4)c2c1 | - | - | - | - | ? | ?
CC(C)(C)C(=O)N1CCN(c2ncnc3scc(-c4ccccc4)c23)CC1 | - | . | -56 | - | ? | ?
O=C(Nc1cccc(-c2ccc(N3CCOCC3)nn2)c1)c1cccc(Cl)c1 | - | . | - | - | - | 21µM
CCc1c(C)nc2c(-c3ccccc3)c(C)[nH]n2c1=O | - | - | - | - | - | -
CCc1nc2ccc(C(=O)NCCC(C)C)cn2c1N(CC)CCOC | - | . | - | - | ? | 21µM
CCOC(=O)N1CCN(C(=O)C[C@@H]2C[C@@]3(C(=O)OCC)CCCC=C3N(CCC3=CCCCC3)C2=O)CC1 | . | . | - | . | ? | 16.4µM
O=C(Nc1ccccc1)C1=C[C@H](c2ccccc2)C[C@H](OCc2ccc(CO)cc2)O1 | - | - | - | - | ? | ?
